In the supplement of paper PMC6555819:

What was measured:
Experiment in all cases: PBM binding z-score (relative to random genomic background probes); higher = stronger binding; sequences stand for … in GC…GCGATTGACAGCGTAGAATGAAGG
[1] = tested on: FXR:RXRa (NR concentration 270 nM, RXRa partner concentration 90 nM)
How it was run: (§1)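 Custom Agilent 4×180K protein-binding microarrays carried double-stranded probes. Their 34-nt variable regions held direct-repeat seeds, single-nucleotide variants, half-site ablations and random human genomic background sequences. Arrays were incubated 1 h with ligand-free nuclear receptor dimers in PBS pH 7.4, 2% milk, 0.02% Triton X-100, 1 mM DTT, 0.2 mg/mL BSA and 0.4 mg/ml salmon testes DNA. Antibodies against each partner (one per run) detected binding, and scanned fluorescence was regression-normalized. Binding z-scores use random background probes as reference.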

[2] = tested on: LXRa:RXRa (NR concentration 270 nM, RXRa partner concentration 90 nM)
How it was run: as §1

[3] = tested on: LXRa homodimer (NR concentration 270 nM)
How it was run: as §1

[4] = tested on: LXRb:RXRa (NR concentration 270 nM, RXRa partner concentration 90 nM)
How it was run: as §1

[5] = tested on: LXRb homodimer (NR concentration 270 nM)
How it was run: as §1

[6] = tested on: PPARa:RXRa (NR concentration 270 nM, RXRa partner concentration 90 nM)
How it was run: as §1

[7] = tested on: PPARg:RXRa (NR concentration 180 nM, RXRa partner concentration 90 nM)
How it was run: as §1

[8] = tested on: PPARg:RXRa 270nM:90nM, anti-RXR (NR concentration 270 nM, RXRa partner concentration 90 nM)
How it was run: as §1

[9] = tested on: PPARg:RXRa 30nM:10nM, anti-RXR (NR concentration 30 nM, RXRa partner concentration 10 nM)
How it was run: as §1

[10] = tested on: PPARg:RXRa 90nM:30nM, anti-RXR (NR concentration 90 nM, RXRa partner concentration 30 nM)
How it was run: as §1

[11] = tested on: PPARg:RXRa DBDmut IVT, anti-RXR (DBD mutation: RXRa K156A/R161A, NR concentration 270 nM, RXRa partner concentration 90 nM)
How it was run: as §1

[12] = tested on: PPARg:RXRa IVT, anti-PPARg (NR concentration 270 nM, RXRa partner concentration 90 nM)
How it was run: as §1

[13] = tested on: PPARg DBDmut:RXRa IVT, anti-PPARg (DBD mutation: PPARg1 K132A/R137A, NR concentration 270 nM, RXRa partner concentration 90 nM)
How it was run: as §1

[14] = tested on: PPARg DBDmut IVT, anti-PPARg (DBD mutation: PPARg1 K132A/R137A, NR concentration 270 nM)
How it was run: as §1

[15] = tested on: PPARg homodimer (NR concentration 180 nM)
How it was run: as §1

[16] = tested on: PXR:RXRa (NR concentration 270 nM, RXRa partner concentration 90 nM)
How it was run: as §1

[17] = tested on: PXR homodimer (NR concentration 270 nM)
How it was run: as §1

[18] = tested on: RARa:RXR (NR concentration 270 nM, RXRa partner concentration 90 nM)
How it was run: as §1

[19] = tested on: RARa homodimer (NR concentration 270 nM)
How it was run: as §1

[20] = tested on: RARb:RXRa (NR concentration 270 nM, RXRa partner concentration 90 nM)
How it was run: as §1

| Sequence | PBM binding z-score [1] | PBM binding z-score [2] | PBM binding z-score [3] | PBM binding z-score [4] | PBM binding z-score [5] | PBM binding z-score [6] | PBM binding z-score [7] | PBM binding z-score [8] | PBM binding z-score [9] | PBM binding z-score [10] | PBM binding z-score [11] | PBM binding z-score [12] | PBM binding z-score [13] | PBM binding z-score [14] | PBM binding z-score [15] | PBM binding z-score [16] | PBM binding z-score [17] | PBM binding z-score [18] | PBM binding z-score [19] | PBM binding z-score [20] |
| --- | --- | --- | --- | --- | --- | --- | --- | --- | --- | --- | --- | --- | --- | --- | --- | --- | --- | --- | --- | --- |
| TCATATTGGTAAATGCTAGGTGAAAGTCCGATCT | 0.86 | 0.817 | 0.679 | 0.796 | 0.681 | 0.861 | 0.033 | 1.9 | 3.55 | 2.76 | 2.35 | 0.751 | 1.11 | 1.6 | 1.32 | 0.588 | 0.616 | 0.882 | 1.3 | 0.404 |
| TCTTGTAGATCAGAGGTTAAGAAAGCCGAAGCCT | 0.507 | 1.04 | -0.0177 | 1.4 | -0.128 | 2.87 | 4.35 | 5.58 | 4.79 | 5.63 | 1.58 | 2.04 | 0.138 | 0.179 | 0.818 | 0.951 | -0.359 | 1.48 | -0.453 | 0.915 |
| TTACCTAGGTGAAAGGTCGTTGATGCACGCCTTG | 3.04 | 2.96 | 0.393 | 2.74 | -0.415 | 5.66 | 10.4 | 9.22 | 9.2 | 10.2 | 5.23 | 6.14 | 1.6 | 0.889 | 1.73 | 3.69 | 0.261 | 4.82 | -0.203 | 2.38 |
| CAATCTAGGTCAAGAGGTCAAAGTCCGCTTCCCG | 7.07 | 6.49 | 6.61 | 5.64 | 2.31 | 6.48 | 10.2 | 8.66 | 7.43 | 9.5 | 8.4 | 8.71 | 5.68 | 4.57 | 9.94 | 6.5 | 3.63 | 8.3 | 5.1 | 5.36 |
| TCTAGTTGGTCACGGAGGTCAAACACGACGGGTA | 4.19 | 4.67 | 4.58 | 4.25 | 1.38 | 4.39 | 3.25 | 4.13 | 3.76 | 4.08 | 2.37 | 3.95 | 0.658 | 0.77 | 3.43 | 5.11 | 2.87 | 5.16 | 1.13 | 3.9 |
| TCTCGGAGGACACGAAGGTCAGAGTTTTCCAGAG | 1.18 | 0.932 | 0.497 | 1.22 | -0.785 | 1.81 | 0.436 | 1.67 | 2.25 | 1.87 | 1.44 | 1.35 | -0.952 | -0.619 | 1.53 | 2 | 1.37 | 2.07 | 0.114 | 3.32 |
| CCGACTGGGGCAGAAAGGTTACCAGACCATCCGG | 0.0987 | 0.481 | -0.312 | 0.525 | -1.23 | 2.1 | 1.47 | 2.61 | 0.619 | 2.04 | 1.28 | 2.02 | -0.764 | -1.01 | 0.446 | 0.737 | -0.356 | 1.47 | -0.579 | 1.89 |
| TATACAGGGTCAAAGGCCTGAGTACGAATGTCGA | 7.13 | 6.36 | 2.31 | 4.5 | 2.28 | 5.81 | 6.92 | 6.47 | 3.45 | 5.74 | 2.08 | 4.32 | 3.81 | 3.06 | 4.01 | 3.86 | 0.321 | 5.15 | 1.29 | 4.2 |
| TAGGCTAGGTCATTCAGGGGCCAGTATAGAAAGC | 5.03 | 3.64 | 0.726 | 2.79 | 1.32 | 3.63 | 2.37 | 2.47 | 0.608 | 1.64 | 2.09 | 3.13 | 1.07 | 0.104 | 3.69 | 2.64 | 0.0687 | 3.93 | 0.404 | 4.12 |
| CGTCAAAGTTAAACTAAGGTAACGTAAAGCACGC | 0.945 | 1.15 | 0.57 | 0.346 | 0.169 | 0.868 | 0.628 | 0.688 | 0.0889 | 0.292 | 0.269 | 0.719 | 0.529 | 0.672 | 0.0557 | 0.525 | 0.364 | 1.08 | 0.284 | 0.845 |
| TATACAGGGTCAAAGGCCAGAGTACGAATGTCGA | 7.35 | 6.25 | 2.5 | 4.96 | 1.86 | 6.57 | 8.48 | 7.61 | 5.77 | 7.93 | 2.36 | 5.11 | 2.18 | 1.49 | 2.55 | 4.55 | 0.583 | 5.75 | 0.928 | 4.5 |
| GCTACAGGGTCAAGGCCAGAGTACGCGTATTGAT | 6.86 | 3.95 | -0.363 | 3.53 | -0.375 | 5.71 | 5.03 | 4.94 | 1.93 | 3.59 | 2.54 | 3.15 | -0.313 | 0.11 | 2.84 | 4 | 0.0658 | 4.7 | 0.58 | 4.59 |
| CCAGACATGTGAAAGGTAACTCAGTCTGGTACGC | -0.293 | -0.0217 | 0.0919 | 0.07 | 0.186 | 1.02 | 1.63 | 2.44 | 0.62 | 2.1 | 0.121 | 0.275 | -0.125 | 0.223 | 0.969 | 0.118 | -0.196 | 0.553 | 0.138 | 0.186 |
| TGGATGAGGTTATAAGATCAGGGAACGTTGCAAA | 1.51 | 1.26 | 0.181 | 1.52 | 0.594 | 2.42 | 0.897 | 1.54 | 0.844 | 1.35 | -0.0803 | 0.649 | 0.558 | 0.341 | 0.81 | 0.986 | 0.518 | 1.34 | 0.465 | 1.25 |
